Test results published in PubChem BioAssay (NCI).
This is part of a sample that, as a whole, favours compounds with a hit. Of some 79,000 tested, about 15% had one in any assay. A number with no mark means an inactive call. Active and inactive are the calls of the source. No stated cut-off is given here; in the data, active means growth inhibition above about 70%; inactive means the rest.

What was measured:
[1] = NCI Yeast Anticancer Drug Screen. Data for the rad50 strain (AID 155);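 further: 0% = growth of vehicle-only cultures of the same strain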; details: S. cerevisiae rad50 strain growth inhibition, stronger effect = higher value
Outline: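 Growth of the mutant yeast was measured after compound exposure and referenced to vehicle-treated cultures.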

[2] = NCI Yeast Anticancer Drug Screen. Data for the mec2-1 strain (AID 157); details: S. cerevisiae mec2-1 strain, stronger effect = higher value
Outline: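 Growth inhibition is read against vehicle-treated controls after compound exposure of the mec2-1 yeast strain, which is defective in DNA damage repair or cell cycle control.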

[3] = NCI Yeast Anticancer Drug Screen. Data for the sgs1 mgt1 strain (AID 161);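 further: 0% = growth of cultures given vehicle only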; details: S. cerevisiae sgs1 mgt1 strain, stronger effect = higher value
Outline: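 Compounds are added to genetically altered yeast, and growth is compared with cultures given vehicle alone to give percent inhibition.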

[4] = NCI Yeast Anticancer Drug Screen. Data for the cln2 rad14 strain (AID 165);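 further: 0% = growth equal to vehicle treated cultures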; details: S. cerevisiae cln2 rad14 strain, stronger effect = higher value
Outline: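 Growth inhibition, relative to vehicle-treated controls, is the read-out. The test organism is a yeast strain with defined genetic alterations, cln2 rad14.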

[5] = NCI Yeast Anticancer Drug Screen. Data for the bub3 strain (AID 167); details: S. cerevisiae bub3 mutant strain, stronger effect = higher value
Outline: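 Whole-cell yeast assay. The mutant strain was incubated with compounds, and growth inhibition was determined by comparison with vehicle-treated cells.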

[6] = NCI Yeast Anticancer Drug Screen. Data for the mlh1 rad18 strain (AID 175); details: S. cerevisiae mlh1 rad18 strain growth inhibition, stronger effect = higher value
Outline: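 Cells of a genetically altered yeast strain, deficient in DNA damage repair, were treated with compound. Their growth was then compared with that of vehicle-treated cultures to give inhibition.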

[7] = at 5.0 µM (retest, dose inferred, filed as 0.5)
[8] = at 50.0 µM (retest, dose inferred, filed as 5.0)

SMILES	growth inhibition [1, 7]	growth inhibition [1, 8]	growth inhibition ([1]; at 50.0 µM)	growth inhibition [2, 7]	growth inhibition [2, 8]	growth inhibition ([2]; at 50.0 µM)	growth inhibition [3, 7]	growth inhibition [3, 8]	growth inhibition ([3]; at 50.0 µM)	growth inhibition [4, 7]	growth inhibition [4, 8]	growth inhibition ([4]; at 50.0 µM)	growth inhibition [5, 7] [%]	growth inhibition [5, 8]	growth inhibition ([5]; at 50.0 µM)	growth inhibition [6, 7]	growth inhibition [6, 8]	growth inhibition ([6]; at 50.0 µM)
BrC1(c2ccccc2)C[n+]2c(-c3ccccc3)cc(-c3ccccc3)cc2-c2ccccc21 (stereo not given)	95% (active)	99% (active)	89.8% (active)	96% (active)	99% (active)	91.5% (active)	97% (active)	98% (active)	91.2% (active)	95% (active)	99% (active)	91.2% (active)	37	98% (active)	89.4% (active)	97% (active)	99% (active)	91% (active)
CCc1ccccc1NC(=O)C(=O)C(C#N)c1c(Cl)cccc1Cl (stereo not given)	-8%	-2%	-26.7%	2%	1%	8.8%	-17%	-33%	20.7%	-6%	4%	-28.7%	1	0%	12.2%	0%	-1%	14.7%
CC(O)CCCOC(c1ccccc1)(c1ccccc1)c1ccccc1 (stereo not given)	19%	97% (active)	86.5% (active)	9%	97% (active)	83.8% (active)	17%	95% (active)	80.8% (active)	15%	94% (active)	82.7% (active)	28	93% (active)	80.5% (active)	19%	96% (active)	84.4% (active)
CCCCC(CC)COC(=O)c1cc2ccccc2oc1=O (stereo not given)	3%	7%	70.8% (active)	1%	13%	61.8%	3%	21%	68.5%	5%	4%	49.5%	11	35%	79.6% (active)	3%	19%	67.8%
COC(=O)c1ccc2ccccc2c1C(=O)c1ccc(F)cc1	-1%	94% (active)	96.8% (active)	2%	96% (active)	95.5% (active)	4%	95% (active)	96.2% (active)	11%	90% (active)	61.7%	25	97% (active)	97.4% (active)	2%	95% (active)	95% (active)
